The campaign covered roughly 190,000 compounds. About 570 (0.3%) were called active. This is one part of a sample in which actives are shown more often than they occur.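 The calls were made as follows: active = z-score above 3 at 5 µM with at least 500 cells counted in the well; inconclusive = wells under 500 cells, flagged as cytotoxic or low count; inactive = the rest.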
Experiment: up-regulation of insulin promoter-GFP reporter – imaging, high-content screening, mouse beta cells (AID 1625);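 as to cell count: total cells summed across four imaged fields per well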
Details: MIN6 insulin promoter-GFP reporter, at 5 µM; cell count: measured here: cytotoxicity, nuclei count; z-score: stronger effect = higher value

| Structure (SMILES) | cell count [cells] | z-score |
| --- | --- | --- |
| O=C1CC(c2ccccc2)CC(O)=C1C=NCCN1CCOCC1 (configuration not stated) | 1300 | -0.21 (inactive) |
| Cc1cc(/C=N/n2cnnc2)c(C)n1-c1cccc(C(=O)O)c1 | 1240 | 4.18 (active) |
| O=C(CCCN1C(=O)/C(=C/c2ccccc2)SC1=S)Nc1ccc(O)cc1 | 1550 | -0.31 (inactive) |
| O=C(CCN1C(=O)/C(=C/c2cccs2)SC1=S)NNC(=O)c1cccc(O)c1 | 1100 | 3.43 (active) |
| CCOc1c(Nc2cccc(Cl)c2)c(=O)c1=O | 1030 | 0.15 (inactive) |
| Cc1nc(COc2cccc(Cl)c2)sc1C(=O)/C=C/N(C)C | 1040 | 0.55 (inactive) |
| COc1cc(/C=N/Nc2nc3ccccc3s2)ccc1O | 924 | -0.19 (inactive) |
| NS(=O)(=O)c1ccc(NC(=O)COC(=O)c2cc3ccccc3oc2=O)cc1 | 1430 | 0.45 (inactive) |
| Cc1cc(C)cc(NC(=O)C2CCN(c3nc(C)cc(C)n3)CC2)c1 | 1460 | -0.69 (inactive) |
| Cc1ccc(C(=O)NC(=S)NCc2cccnc2)cc1 | 1660 | 1.63 (inactive) |
| CCOc1c2ccc(C(=O)NCc3ccc4c(c3)OCO4)cc2nn1C | 1870 | 0.4 (inactive) |
| COCCNC(=O)c1onc(CSc2cccc(C)c2)c1C(=O)O | 1620 | 3.82 (active) |
| c1ccc(Nc2nc(N3CCOCC3)c3ccccc3n2)cc1 | 637 | -1.26 (inactive) |
| N#C/C(=C\N1CCOCC1)S(=O)(=O)c1ccc(Cl)cc1 | 930 | -0.15 (inactive) |
| N#CCCCn1c(O)c(N=NC(=O)C(O)c2ccccc2)c2ccccc21 (configuration not stated) | 1150 | 0.15 (inactive) |
| O=C(CSc1nnc(-c2ccc(NS(=O)(=O)c3ccccc3)cc2)o1)NCC1CCCO1 (configuration not stated) | 1210 | 0.05 (inactive) |
| Cc1nc2c(c(=O)n1Cc1ccco1)c1nc3ccccc3nc1n2Cc1ccccc1 | 1260 | -1.6 (inactive) |
| Cc1cc(C(=O)N/N=C/c2ccc(N3CCOCC3)cc2)c(C)o1 | 987 | 0.32 (inactive) |
| COc1ccccc1Nc1nc(N)nc(CSC(=S)N2CCOCC2)n1 | 1080 | -0.34 (inactive) |
| Cn1ccc(NC(=O)Nc2ccc(Cl)cc2)n1 | 1320 | 0.16 (inactive) |
| Cc1ccc(NNC(=O)C2CCC2)cc1C | 1450 | -0.26 (inactive) |
| CC(C)OCCCNC(=O)C1CC(=O)N(C2CCCCCCC2)C1 (configuration not stated) | 1560 | -0.3 (inactive) |
| CCOc1cc2c(cc1OCC)C(C(=O)O)C(c1ccc(OC)c(O)c1)N(C)C2=O (configuration not stated) | 1550 | 0.1 (inactive) |
| CCOC(=O)CN(C(=O)COc1nc(-c2ccccc2)cc(C)c1C#N)c1ccc(F)cc1 | 1080 | -0.04 (inactive) |
| O=C(NNC(=S)NC(=O)c1cn(-c2ccccc2)nc1-c1ccccc1)c1ccncc1 | 1140 | -0.61 (inactive) |
| COc1ccc(NS(=O)(=O)c2ccc(Oc3c(C#N)cccc3C#N)cc2)cc1 | 558 | -2.43 (inactive) |

| Structure (SMILES) | cell count [cells] | z-score |
| --- | --- | --- |
| O=C(COC(=O)CNC(=O)c1ccco1)Nc1ccc(F)cc1 | 1320 | -0.26 (inactive) |
| O=C(COC(=O)C1CCCCC1)Nc1ccc([N+](=O)[O-])cc1 | 1220 | -0.06 (inactive) |
| COc1ccc(N2C(=O)C(Cc3ccccc3)NC2=S)cc1 (configuration not stated) | 1180 | 0.5 (inactive) |
| CCOC(=O)CSc1nc2c(sc(=S)n2CCc2ccccc2)c(=O)n1Cc1ccco1 | 1440 | -0.59 (inactive) |
| COc1cc(SC)ccc1C(=O)Nc1cc(C)ccn1 | 1210 | 0 (inactive) |
| O=C1CN(C(=O)COC(=O)c2cnc(Cl)c(Cl)c2)c2ccccc2N1 | 1340 | 0.22 (inactive) |
| CCc1nnc(NC(=O)CCC(=O)O)s1 | 879 | -0.23 (inactive) |
| CCc1ccc(S(=O)(=O)Nc2ccc(C)c(NS(C)(=O)=O)c2)cc1 | 1030 | 0.6 (inactive) |
| Cc1nn(-c2ccccc2)c(C)c1NC(=O)COc1ccc(Cl)cc1Cl | 1470 | 1.23 (inactive) |
| COc1ccccc1CNC(=O)CCn1c(=O)sc2ccccc21 | 1300 | -0.13 (inactive) |
| O=C(O)C(c1ccccc1)C1(O)CCCCC1 (configuration not stated) | 1390 | 0.43 (inactive) |
| O=C1CCCCC(=O)c2ccccc2N1 | 1400 | 0.07 (inactive) |
| CC(=O)N(OCc1ccc(OC(C)C)c(Cl)c1)C(C)=O | 1050 | -0.14 (inactive) |
| Cc1cccc(-n2c(C)cc(/C=N/NC(N)=S)c2C)c1 | 1370 | 0.39 (inactive) |
| Cc1nn(-c2ccccc2)c(C)c1NC(=O)CCl | 1030 | 3.88 (active) |
| CCOc1c2ccc(C(=O)NCc3ccc(OC(F)(F)F)cc3)cc2nn1C | 1370 | 2.39 (inactive) |
| Cc1cc(C)c(NC(=O)CN2C(=O)NC(Cc3ccccc3)C2=O)c(C)c1 (configuration not stated) | 1480 | 0.2 (inactive) |
| COC(=O)c1sccc1NC(=O)c1cc(OC)c(OC)c(OC)c1 | 1440 | 3.71 (active) |
| CCc1ccc(NC(=O)N[C@H](C(=O)O)C(C)CC)cc1 (some centres not stated) | 978 | 0.03 (inactive) |
| CC(C)(C)c1cc(C(=O)NCc2cccnc2)ccn1 | 1480 | 4.34 (active) |
| Fc1ccc(/C=N/Nc2nc(-c3cccnc3)nc3ccccc23)cc1 | 1030 | -0.09 (inactive) |
| CCOc1cccc(SCc2noc(C(=O)NC(C)C)c2C(=O)O)c1 | 1590 | -0.64 (inactive) |
| COC(=O)c1sccc1NC(=O)c1csc2c1CCCC2 | 1260 | -0.75 (inactive) |
| Cc1[nH]n(-c2ccc([N+](=O)[O-])cc2)c(=O)c1C=NCCN1CCN(C(=O)c2ccccc2F)CC1 | 1450 | 4.48 (active) |
| CCOc1ccc(NC(=S)N2CCC(N(C)CC3CCCO3)CC2)cc1 (configuration not stated) | 1410 | 3.59 (active) |
